Results: PubChem BioAssay AID1578 (Sanford-Burnham Center for Chemical Genomics, 2009)
Among all 290,000 compounds or so, about 3,000 (1%) were called active. Only a selection was taken, and actives are over-represented in it overall. Unmarked numbers belong to inactive results. Cut-off read from the data, not from the text of the source: active = inhibition mostly above about 36% (no sharp cut-off); inactive = mostly below about 34%.

assay: NOD1 signaling inhibitors, primary screen, cell-based, luminescence, uHTS (AID 1578); conditions: NOD1-driven NF-kB luciferase reporter cells, at 4 µM, active compounds read high;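 note: HEK-293T reporter cells stimulated with the NOD1 agonist gamma-tri-DAP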

Compound | inhibition
O=C(CSc1nc(-c2ccccc2)c(-c2ccccc2)[nH]1)Nc1ccc2c(c1)OCO2 | -5.7%
CCOC(=O)c1cccc(NC(=O)c2ccc3c(c2)OCO3)c1 | -56.6%
COc1ccccc1N1CCN(CCC(=O)Nc2cccc(Cl)c2)CC1 | -7.2%
CCOP(=O)(OCC)C1NC(=O)N(c2ccccc2)C1=O (stereo not drawn) | -1.7%
O=C(NCc1cccnc1)C1CCCN(S(=O)(=O)c2ccccc2)C1 (stereo not drawn) | -13.3%
O=C1/C(=C/c2ccc([N+](=O)[O-])cc2)C=C(c2ccccc2)N1c1ccc(O)cc1 | 28.6%
CCc1ccc(/C=C/c2c[nH]c3ccccc23)[n+](CC)c1 | -7.1%
COc1ccc(C(=O)Nc2ccc(N3CCCCC3)cc2)cc1Br | -49%
COc1cc(OC)c2cc(C(=O)N[C@H](C(=O)N3CCC[C@H]3C(=O)O)C(C)C)n(C)c2c1 | -17.5%
CCCCOc1nc2ccccc2nc1C(C#N)S(=O)(=O)c1ccccc1 (stereo not drawn) | 79.5% (active)
COc1ccc2cc(/C=C3\SC(=S)NC3=O)c(N3CCOCC3)nc2c1 | 71.4% (active)
COc1cc2c(cc1OC)C(c1ccccc1)N(C(=O)c1ccco1)CC2 (stereo not drawn) | 3.6%
Cc1ccc(S(=O)(=O)N(CC(=O)N2CCC(C)CC2)c2ccccc2)cc1 | -4.7%
CCCCC/C(=N\NC(=O)Nc1ccccc1)c1ccccc1 | -2.9%
COc1cc(/C=N/NC(=O)c2ccc(CSc3nc4ccccc4[nH]3)cc2)ccc1O | -22.3%
CCOC(CNc1cc(C)nc2c(-c3ccccc3OC)c(C)nn12)OCC | -6.1%
CCCCNC(=O)Nc1c(C(=O)OCC)[nH]c2ccccc12 | -25.1%
COC(=O)c1c(N)sc(Cc2ccccc2)c1C | -28.7%
Cc1nc(Nc2nc(CSc3nc4ccccc4[nH]3)cc(=O)[nH]2)nc2ccccc12 | -5.7%
CCOC(=O)Cc1nn(C(C)C)c(=O)c2ccccc12 | -21.4%
CCOC(=O)NC(=O)/C(N=Nc1cc(C)cc(C)c1)=C(\C)O | -20.5%
COc1ccc(NS(=O)(=O)c2ccc(Br)cc2)cn1 | -35.5%
Clc1ccc(-c2nc3n(n2)Cc2ccccc2-3)cc1 | -7.2%
O=C(O)c1cccc(Oc2ccc([N+](=O)[O-])cc2)c1 | -8.3%
COc1ccc(C2C(C(N)=O)=C(C)Nc3ncnn32)cc1 (stereo not drawn) | -4.5%

Compound | inhibition
Cc1cnnn1-c1ccc(C(=O)CCl)cc1 | 19.4%
CC(NC(=S)Nc1ccc(OC(F)F)c(Cl)c1)C(C)(C)C (stereo not drawn) | -14.8%
Cc1ccccc1OCc1nc2ccccc2c(=O)n1/N=C/c1cccc([N+](=O)[O-])c1 | 80.1% (active)
COc1ccccc1CNC(=O)Cn1nnnc1CN(C)C(C)C | -103%
NC(=O)C1=C[C@@H](c2csc3ccccc23)C[C@@H](OCCCCO)O1 | -3.6%
C=CCNC(=S)N/N=C/c1ccc(-c2cccc([N+](=O)[O-])c2)o1 | -8.7%
N#Cc1cc([N+](=O)[O-])ccc1NCC1CCCO1 (stereo not drawn) | -26.2%
O=C(Nc1cccc(Cn2cccn2)c1)c1cc2c(s1)CCCC2 | 34.5% (active)
O=[N+]([O-])c1cc([N+](=O)[O-])c(Oc2ccc(Cl)c3cccnc23)cc1NN1CCCCC1 | 44.7% (active)
CN1C=CC(=C2C(=O)c3ccccc3C2=O)C=C1 | -58.3%
Cc1[nH][nH]c(=O)c1C(c1c(C)[nH][nH]c1=O)c1cn(Cc2cccc3ccccc23)c2ccccc12 | 10.6%
CCc1nnc(NC(=O)C2CCN(c3cnccn3)CC2)s1 | -4.1%
C/C=C(\CS(=O)(=O)c1ccccc1)S(=O)(=O)c1ccccc1 | 60.5%
CCn1cc(C(=O)NCc2ccccc2)c(=O)c2cc(F)c(N3CCN(C(=O)c4ccco4)CC3)cc21 | 46.3%
O=C(O)CCCCCNC(=O)CCn1cnc2ccccc2c1=O | 21.1%
O=C(O)CCCC(=O)Nc1ccc(N=Nc2ccccc2)cc1 | -13.6%
Cc1cccc(Nc2nc3c(s2)CCCC3)c1 | -49.8%
Cc1ccc(-n2c(SCC(=O)Nc3ncc(Cl)cc3Cl)nc3ccccc32)cc1 | 59.3%
O=C(N/N=C/c1ccc(OC(=O)c2cccc(F)c2)cc1)c1cccnc1 | -21%
CCOC(=O)CNC(c1ccccc1)c1cc(Br)ccc1NC(C)=O (stereo not drawn) | -27.2%
Cc1ccc(S(=O)(=O)Oc2ccc(/C=C(/NC(=O)c3ccccc3)C(=O)NCCCC(=O)O)cc2)cc1 | -18.3%
Cc1cc(C(=O)CN2C(=O)c3ccccc3S2(=O)=O)c(C)n1-c1ccccc1 | 94.4% (active)
Cc1cc(C)n(C(=O)/C(C#N)=C/N(C)C)n1 | -47.6%
Cc1ccc(/C(O)=C2\C(=O)C(=O)N(C)C2c2ccc(Br)cc2)cc1 (stereo not drawn) | -22%
O=C(Nc1nc2cc3c(cc2s1)OCCO3)c1ccc([N+](=O)[O-])o1 | -22.1%

Compound | inhibition
COc1ccc(C(=O)/C=C/C(=O)N(CC(=O)NC2CCCCC2)Cc2cccs2)c(O)c1 | 36.2%
Cc1cc(C(F)(F)F)c(C#N)c(SCC(=O)Nc2nc3cc(Br)ccc3s2)n1 | 67.4% (active)
O=S1(=O)C=C(SCc2cccc(Cl)c2)Nc2ccccc21 | 21.1%
CC(=O)N1CCc2cc(S(=O)(=O)Nc3cccc(C(F)(F)F)c3)ccc21 | 30.6%
COc1ccc(-n2c(C)cc(/C=C3\SC(=S)NC3=O)c2C)cc1 | -70.7%
Cc1ccccc1CN1CCc2cc([N+](=O)[O-])ccc21 | 58.2% (active)
Fc1ccc(-c2ccnn2-c2ccccc2)cc1 | -18.4%
COc1ccc(Cn2cc3c(-c4ccc(F)cc4)nnc-3c3cc(OC)c(OC)cc32)cc1 | 10.1%
O=C(CN1CC(c2ccccc2)CC1=O)Nc1ccc2c(c1)OCO2 (stereo not drawn) | -14%
CN(C)S(=O)(=O)c1ccc(Oc2ccccc2)cc1 | -4.6%
Cc1nc2ccc(S(=O)(=O)Nc3cccc(-c4nc5cccnc5s4)c3C)cc2s1 | -33.3%
O=C(Nc1ccc(Br)cc1)c1cccc(N2C(=O)C3C4CCC(C4)C3C2=O)c1 (stereo not drawn) | 11.1%
O=C(Cn1ncc2c([nH]c3ccccc32)c1=O)Nc1cccnc1 | 55.7% (active)
O=C(C[n+]1cc(Br)cc(Br)c1)c1ccc(Cl)cc1 | -7.2%
Cc1ccc(S(=O)(=O)N/N=C/c2c[nH]c3ccccc23)cc1 | 62.4% (active)
COc1ccc(/C(C)=N/NC(=O)c2ccc(NS(=O)(=O)c3cccs3)cc2)cc1 | -9.8%
CCn1cc(C(=O)OCC(=O)c2cc(C)n(-c3ccccc3)c2C)c(=O)c2ccc(C)nc21 | 6.2%
C/C(=N\NC(=O)C1(C)CC1(Br)Br)c1cccc(NC(=O)c2ccc(C)o2)c1 (stereo not drawn) | 89.8% (active)
CN1/C(=C/c2cccc[n+]2C)Sc2ccccc21 | -2.3%
COc1ccc(N)c2c1C(=O)c1ccccc1C2=O | -34.4%
Cc1cccc(NC(=S)NCCC(C)C)c1 | 69.1% (active)
COc1ccc(-c2csc(NC(=O)CN3C(=O)CCC3=O)n2)cc1 | -30.6%
Cc1ccc(C(=O)N2CCN3C(=O)c4ccccc4C23c2ccc(Cl)cc2)cc1 (stereo not drawn) | -52.7%
Cc1ccc(N2CCC(N3CCN(C4CCCCC4)C(CCO)C3)CC2)cc1 (stereo not drawn) | -17.5%
CCOC(=O)c1ccc(N2C(=O)CC(C)(CC)CC2=O)cc1 | -5%

Compound | inhibition
CCCc1ccc(S(=O)(=O)NCC2CCCN2CC)cc1 (stereo not drawn) | -7.8%
O=c1cc(CNC2CCCCC2)c2ccccc2[nH]1 | 11.2%
c1ccn2cc(-c3ccc4c(c3)OCCO4)nc2c1 | 45.8% (active)
Cc1ccc(N(c2ncnc(N)c2[N+](=O)[O-])C2CCCCC2)cc1 | 22.2%
Cc1ccc(S(=O)(=O)NC(C)(C)CSc2nnc(Nc3ccccc3)s2)cc1 | 64.7% (active)
COCCN1C(=O)c2ccccc2C(C(=O)N2CCN(c3ccccn3)CC2)C1c1ccc(F)cc1 (stereo not drawn) | 13.2%
CNC(=O)C(=O)NCC1OCCN1S(=O)(=O)c1ccc(C)cc1 (stereo not drawn) | -22.7%
COC(=O)c1c(C)n(-c2ccc(C)cc2)c2ccc(O)cc12 | 18.7%
COc1ccc(C2/C(=C(/O)c3ccc(C)cc3)C(=O)C(=O)N2C)c(OC)c1 (stereo not drawn) | -29.5%
C=CCn1c(C)cc(C2=NNC(=NCC)SC2)c1C | 103% (active)
O=C(CNS(=O)(=O)c1ccc(Br)cc1)Nc1ccc2c(c1)OCCO2 | -27.7%
COc1ccc(C(=O)Nn2c(SCC(=O)NCC3CCCO3)nc3ccccc3c2=O)cc1 (stereo not drawn) | 64.6% (active)
C#CCOC(=O)c1cc(Cl)c(=O)n(Cc2ccc(Cl)cc2Cl)c1 | 12.3%
Cc1nc(N2CCN(S(=O)(=O)c3ccc(Br)cc3)CC2)c2c(C)c(C)sc2n1 | 3.7%
Cc1ccc(C(=O)NNC2=Nc3cccc4cccc2c34)cc1 | 34%
CC(C)CN=C(NS(=O)(=O)c1ccccc1)C(Cl)(Cl)Cl | 34.3%
Fc1ccccc1Sc1ccccc1CNC1=NCCN1 | 64.4% (active)
COc1cccc(C(=O)NC2CCN(CC(=O)Nc3nccs3)CC2)c1 | 7.4%
CC(C)(C)N1CC(COc2ccccc2)OC1=O (stereo not drawn) | -21.9%
Cc1ccc(NC(=S)NNC(=O)c2ccc(N3CCOCC3)c([N+](=O)[O-])c2)cc1C | -2.1%
CCOC(=O)N1CCN(c2cc(=O)n(Cc3ccc(F)cc3)c(=O)[nH]2)CC1 | -37.3%
N#C/C(=C\c1ccc(OCC(N)=O)cc1)c1ccccc1 | -59.4%
Cc1ccc(-n2c(-c3ccccc3)c[n+]3c2CCC3)cc1 | 9.5%
